Laboratory results published in the OligoGym collection.

These sequences were tested against FGF2 (assay: pooled miR-30 sensor sort-seq; sequence = guide strand). Conditions: shRNA.
Also: reference of the scale not given here.

Q: TAGCTTTCTGCCCAGGTCCTGT was tested. Which sensor-assay potency score (higher = more potent) did it give?
A: -0.929

Q: With TTTGCAGTACAGCCGCTTGGGG as the sequence, how does the sensor-assay potency score (higher = more potent) read?
A: -0.977

Q: With TTCTAAAATATACTTCTTCTTT as the sequence, how does the sensor-assay potency score (higher = more potent) read?
A: -0.418

Q: With TTTGATAGACACAACTCCTCTC as the sequence, how does the sensor-assay potency score (higher = more potent) read?
A: 0.744

Q: TTAGAAGCCAGTAATCTTCCAT was tested. Which sensor-assay potency score (higher = more potent) did it give?
A: 0.816

Q: Which sensor-assay potency score (higher = more potent) does the source give for TAGACACAACTCCTCTCTCTTC here?
A: -0.65

Q: With ATAGACACAACTCCTCTCTCTT as the sequence, how does the sensor-assay potency score (higher = more potent) read?
A: -0.298

Q: AACGGTTAGCACACACTCCTTT was tested. Which sensor-assay potency score (higher = more potent) did it give?
A: 0.1

Q: Which sensor-assay potency score (higher = more potent) does the source give for TTGATAGACACAACTCCTCTCT here?
A: 0.382

Q: For AAAAAAGAAACACTCATCCGTA, which sensor-assay potency score (higher = more potent) is on record?
A: 0.00256

Q: TAACGGTTAGCACACACTCCTT was tested. Which sensor-assay potency score (higher = more potent) did it give?
A: -1.27

Q: With TCCATCTTCCTTCATAGCCAGG as the sequence, how does the sensor-assay potency score (higher = more potent) read?
A: -1.98

Q: Which sensor-assay potency score (higher = more potent) does the source give for TATACTTCTTCTTTCATGTGAA here?
A: 0.715

Q: With TTCAGTGCCACATACCAACTGG as the sequence, how does the sensor-assay potency score (higher = more potent) read?
A: -0.475

Q: How did the sensor-assay potency score (higher = more potent) turn out when TAACACATTTAGAAGCCAGTAA was run?
A: -0.0447

Q: How did the sensor-assay potency score (higher = more potent) turn out when TGGTGTATTTCCTTGACCGGTA was run?
A: -0.344

Q: With TTGGAAGAAAAAGTATAGCTTT as the sequence, how does the sensor-assay potency score (higher = more potent) read?
A: 0.162

Q: How did the sensor-assay potency score (higher = more potent) turn out when TAGCTTGATGTGAGGGTCGCTC was run?
A: -0.132

Q: For TAGAAGCCAGTAATCTTCCATC, which sensor-assay potency score (higher = more potent) is on record?
A: -0.587

Q: Which sensor-assay potency score (higher = more potent) does the source give for TGAGGGTCGCTCTTCTCCCGGA here?
A: -0.455

Q: With TAGTTATTAGATTCCAATCGTT as the sequence, how does the sensor-assay potency score (higher = more potent) read?
A: -0.676

Q: How did the sensor-assay potency score (higher = more potent) turn out when TTTGGATCCAAGTTTATACTGC was run?
A: -0.268

Q: TATTAGATTCCAATCGTTCAAA was tested. Which sensor-assay potency score (higher = more potent) did it give?
A: -0.684

Q: How did the sensor-assay potency score (higher = more potent) turn out when TTGCAGTACAGCCGCTTGGGGT was run?
A: -1.34

These sequences were tested against FGFR1 in the same assay as above. Conditions: shRNA.

Q: How did the sensor-assay potency score (higher = more potent) turn out when TGAACTTCACTGTCTTGGCAGC was run?
A: -0.906

Q: For TGTCTTTTTATAGTAGTCGATG, which sensor-assay potency score (higher = more potent) is on record?
A: -1.03

Q: Which sensor-assay potency score (higher = more potent) does the source give for TCTGTCACCAGGACATTCCTGG here?
A: 0.104

Q: With TCTCGGTGTATGCACTTCTTGG as the sequence, how does the sensor-assay potency score (higher = more potent) read?
A: -1.66

Q: Which sensor-assay potency score (higher = more potent) does the source give for TAAATCTCTGGTAACGACCCTT here?
A: 0.102

Q: TTGAAGGTGGGTCTCTGTGAGG was tested. Which sensor-assay potency score (higher = more potent) did it give?
A: -0.69

Q: For TTTATAGTAGTCGATGTGGTGA, which sensor-assay potency score (higher = more potent) is on record?
A: -0.221

Q: TTCATCATCTCCATTTCTGAGA was tested. Which sensor-assay potency score (higher = more potent) did it give?
A: -0.548

Q: Which sensor-assay potency score (higher = more potent) does the source give for TTCTTTTCCATCTTTTCTGGGG here?
A: -0.274

Q: TTGTCTTTTTATAGTAGTCGAT was tested. Which sensor-assay potency score (higher = more potent) did it give?
A: -0.804

Q: With TGTAGCAGTATTCCAGCCCTGG as the sequence, how does the sensor-assay potency score (higher = more potent) read?
A: -0.142

Q: TCTTAAGTGAAGCACCTCCATC was tested. Which sensor-assay potency score (higher = more potent) did it give?
A: -1.39

Q: How did the sensor-assay potency score (higher = more potent) turn out when TTTTATAGTAGTCGATGTGGTG was run?
A: -0.492

Q: With TTTTAATATATAGCAACTGATG as the sequence, how does the sensor-assay potency score (higher = more potent) read?
A: -1.31

Q: Which sensor-assay potency score (higher = more potent) does the source give for TTACTGGGCTTGTCCATGCGGT here?
A: -0.849
